# From PubChem BioAssay
# TrxR1 substrate – substrates of rat thioredoxin reductase 1 | Potency, µM (top dose mostly 114 µM), inactives show at the top dose activity change, negative = substrate turnover | hit rate 0.01% among 390,000 | O89049 | purified TrxR1 substrate turnover, NADPH consumption readout; note: % is set by controls: 0 for no effect and ±100 for the full control effect; nearly all actives have a fitted effect of over 50% in size
#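 Rat TrxR1, dispensed at 90 nM, was prereduced with 400 uM NADPH (final) for 5 min at ~22 deg C, then incubated with compound 15 min before 400 uM selenite. A first-read NADPH fluorescence drop versus no-compound background flagged substrates.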
# TrxR1 inh – blocks rat thioredoxin reductase 1. O89049. recombinant rTrxR1, NADPH fluorescence consumption, selenite substrate. Potency, µM (top dose mostly 114 µM), for inactives: at the top dose activity change, negative = inhibition, usual class: inhibitors. hit rate 1% among 390,000; note: % is set by controls: 0 for no effect and ±100 for the full control effect; nearly all actives have a fitted effect of over 65% in size
#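 Rat TrxR1 (90 nM in the dispensed reagent) was pre-reduced with 400 uM NADPH for 5 min at room temperature, then incubated with compound for 15 min. After 400 uM selenite was added, NADPH fluorescence (Ex 340/Em 450 nm) was followed for 8 min.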
# VDR inhibitor – inhibitors of human vitamin D receptor; VDR-SRC2-3 peptide fluorescence polarization, 2 h; P11473; hit rate 0.93% among 400,000; Potency, µM, inactives show max response, negative = inhibition, hits mostly inhibitors; AID 504847; note: % is set by controls: 0 for no effect and ±100 for the full control effect
#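 VDR–SRC2-3 interaction, FP format. Cmpds 23 nl via pintool, brief spin, 2 h ambient incubation.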
# Vif-APOBEC3F blk – inhibitors of Vif-A3F interaction; HeLa A3F-eYFP + Vif (tagged APOBEC3F with the HIV-1 protein that degrades it), YFP fluorescence increase; hit rate 0.2% among 390,000; Potency, µM (highest dose often 46.1 µM), for inactives: at the top dose activity, negative = active; note: % of control where 0% means no effect; nearly all actives have a fitted effect of over 65% in size
#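 Fluorescence increase (Ex 488/Em 500-530) after overnight compound treatment at 37 deg C flags inhibition of Vif-driven A3F-eYFP loss in stable HeLa A3F-eYFP/Vif cells seeded overnight beforehand.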
# Vif-APOBEC3G blk – blocks the Vif interaction with human APOBEC3G. HeLa A3G-eYFP + Vif (tagged APOBEC3G with the HIV-1 protein that degrades it), YFP fluorescence, overnight. hit rate 0.076% among 410,000. Q9HC16. Potency, µM (doses to about 46.1 µM), inactives show top-dose activity, negative = active, actives largely listed as inhibitors. AID 602310; note: % is set by controls: 0 for no effect and ±100 for the full control effect; nearly all actives have a fitted effect of over 60% in size
# Target sequence (Q9HC16 whole entry, looked up): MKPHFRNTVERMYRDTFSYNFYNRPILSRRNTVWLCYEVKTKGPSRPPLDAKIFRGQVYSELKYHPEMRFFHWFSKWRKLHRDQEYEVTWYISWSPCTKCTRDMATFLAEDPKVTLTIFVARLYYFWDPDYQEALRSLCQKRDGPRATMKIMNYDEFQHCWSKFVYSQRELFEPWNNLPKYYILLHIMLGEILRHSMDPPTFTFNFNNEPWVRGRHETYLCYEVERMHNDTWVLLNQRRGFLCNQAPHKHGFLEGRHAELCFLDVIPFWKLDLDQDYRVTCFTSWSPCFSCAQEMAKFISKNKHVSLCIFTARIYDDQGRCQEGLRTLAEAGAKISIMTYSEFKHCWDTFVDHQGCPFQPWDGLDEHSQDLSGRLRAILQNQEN
#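 Read-out is eYFP fluorescence (Ex 488/Em 500-530) from Vif-expressing HeLa A3G-eYFP cells; more signal means A3G escaped Vif-mediated degradation. Cells plated overnight, compound pinned in, incubated overnight at 37 deg C.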
# The depositor's hits bear a star; i = inactive; ? = inconclusive; . = no result given; [ ] = another dose, or the depositor's remark. Shown are actives, neighbours in structure and some others; about 1.8% of the full set was active somewhere. Calls come from the whole dose curve; as a rule, active = well fitted curve in the direction sought with a large enough effect; inconclusive = small, poorly fitted or top-dose-only effect, or another doubt; inactive = no such curve, though single readings can be large; an effect the other way counts as inactive or inconclusive. Potency is the fitted concentration of half-maximal effect.
SMILES,TrxR1 substrate,TrxR1 inh,VDR inhibitor,Vif-APOBEC3F blk,Vif-APOBEC3G blk
COc1ccc(Cn2nnnc2C(c2ccc(N(C)C)cc2)N2CCC(C(N)=O)CC2)cc1 (centres undefined),0.2%[57.1 µM],7.08µM*,-20.8%,2.6%,-0.3%
COc1ccc(C(=O)N(Cc2ccccc2)Cc2ccc(OC)c(COc3ccc(NC(C)=O)cc3)c2)cc1,3.9%,8.8%,-10.1%,.,.
O=C(Nc1ccc2nc(SCC(=O)N3CCCc4ccccc43)sc2c1)c1ccccc1,9.4%,42.4%,2.2%,1.0%,6.1%
Cn1nnnc1SC1CC(=O)N(c2ccccc2)C1=O (centres undefined),11.9%[57.1 µM],17.8µM*,-11.6%,0.7%,4.2%
Cc1cccc(-c2nc3c4ccccc4nc(NCc4ccc(Cl)cc4)n3n2)c1,1.4%,10.7%,-9.3%,-21.4%,0.5%
CCSc1nc2ccccc2n1CC(N)=O,-1.0%,13.0%,7.5%,-1.7%,0.1%
Cc1ccc(S(=O)(=O)Nc2cc(Br)cc3cccnc23)cc1,-2.2%,7.4%,1.2%,.,?
CN1CCN(C(c2cccnc2)c2ccc3cccnc3c2O)CC1 (centres undefined),7.7%,5.01µM*,-20.4%,-20.8%,-8.2%
C=CCOc1ccccc1/C=c1\sc2nc(=O)c(C)nn2c1=O,3.6%,-8.0%,70.8µM*,-13.8%,-2.2%
COc1cc(/C=C2\SC(=Nc3ccccc3)N(CCc3c[nH]c4ccccc34)C2=O)ccc1OC(C)C(=O)O (centres undefined),-18.4%,-24.3%,?,-6.9%,-8.8%
Cc1ccc(CN(C)C(=O)C2CCCN2C(=O)c2cccs2)o1 (centres undefined),8.9%,10µM*,-6.6%,-6.4%,1.0%
CCCCN1C(=O)/C(=C/C=C2\Oc3ccccc3N2CC)SC1=S,-5.3%,-8.1%,12.5%,i,1.58µM*
CC[C@@H]1[C@H]2CCCC(=O)N3CC[C@@H](C[C@@H]1OC(=O)Nc1ccc4c(c1)OCO4)[C@@H]23,2.8%,9.6%,.,.,-2.6%
Cc1ccccc1NC(=O)CN1C(=O)C2C3CC(C(Br)C3Br)C2C1=O (centres undefined),12.6%[57.1 µM],-17.6%[57.1 µM],79.4µM*,1.2%,6.2%
CO/N=C(\C(=O)NC1C(=O)N2C(C(=O)OCOC(=O)C(C)(C)C)=C(/C=C\c3scnc3C)CSC12)c1csc(N)n1 (centres undefined),.,.,35.5µM*,.,.
COc1ccc(C2N=C(Nc3nc4ccccc4o3)NC3=C2C(=O)CC(C)(C)C3)cc1 (centres undefined),9.7%,-11.6%,-1.9%,.,2.3%
C#CCOCCOCCOCCNc1nc(N2CCN(C(=O)Cn3cc(CCCN=C(N)N)nn3)CC2)nc(N2CCN(C(=O)[C@H]([C@@H](C)O)n3cc(CCCCN)nn3)CC2)n1,-0.7%,70.8µM*,-1.4%,-6.1%,2.2%
C#CCOCCOCCOCCNc1nc(N2CCN(C(=O)CCCCCCCCCCNC(=O)[C@H](CCC(=O)O)n3cc(CCCCCN)nn3)CC2)nc(N2CCN(C(=O)CCCCCCCCCCNC(=O)[C@@H]([C@H](C)O)n3cc(C)nn3)CC2)n1,10.6%[57.1 µM],19.2%[57.1 µM],-27.8%,0.5%,-6.4%
N#C/C(=C\c1cccc(Oc2ccccc2)c1)C(=O)N1CCOCC1,7.2%[57.1 µM],?,44.7µM*,-12.6%,-6.4%
O=C(CSc1nc2ccccc2s1)c1cc2ccccc2o1,-1.0%,-6.3%,14.3%,25.1µM*,?
O=C1/C(=C\c2ccc(Cl)cc2)CCC1CNc1ccc(Cl)cc1 (centres undefined),1.8%,7.94µM*,?,-15.0%,-2.4%
Clc1ccccc1/C=N/NC1=Nc2cccc3cccc1c23,-13.7%,1.8%,-4.0%,5.62µM*,?
C=C1C=C(C(F)F)n2ncc(C(=O)NCc3ccc(F)cc3)c2N1,6.4%,10.7%,.,.,-1.6%
Oc1ccccc1C1CC(c2cccs2)=NC(c2cccc(Br)c2)N1 (centres undefined),7.2%[57.1 µM],-55.5%,70.8µM*,-5.0%,?
COc1ccc(N2CCN(CCCNC(=O)c3cnn(-c4ccc(F)cc4)c3-n3cccc3)CC2)cc1,-9.3%,-12.9%,0.6%,11.6%,-1.4%
SMILES,TrxR1 substrate,TrxR1 inh,VDR inhibitor,Vif-APOBEC3F blk,Vif-APOBEC3G blk
CCOC(=O)c1cc2c(=O)n3ccccc3nc2n(Cc2ccco2)c1=NC(=O)c1ccc(Br)cc1,232.1%,?,89.1µM*,?,-6.2%
CCC1CC=CC2C1C(=O)N(Cc1ccccc1)C2c1cc(C)ccc1F (centres undefined),-4.9%,-4.3%,?,.,-14.6%
CCOc1cc(C2Nc3ccccc3C(=O)N2Cc2ccco2)ccc1O (centres undefined),43.2%,-4.2%,-14.1%,.,-5.0%
CC(C)CCNC(=O)CCS(=O)(=O)c1cccc2nonc12,-2.7%,56.2µM*,15.8%,.,-5.0%
CC1CN(C(=O)N2CCC(C(=O)NCCCc3ccccc3)CC2)c2cc(Cl)ccc2O1 (centres undefined),-6.6%,-2.6%,3.9%,10.1%,1.6%
CCOC(=O)C1=C(N)Oc2ccc(Br)cc2C1C(C#N)C(=O)OCC (centres undefined),.,.,5.62µM*,.,.
CC(=O)Nc1ccc(S(=O)(=O)c2cc(O)ccc2O)cc1,-0.5%,17.8µM*,10.0%,?,-7.0%
CCOC(=O)N1CCN(CCC(=O)c2ccc(Br)cc2)CC1,11.5%[57.1 µM],1µM*,17.8µM*,5.9%,-9.3%
COc1ccc2nc(NC(=O)c3cc(=O)c4ccccc4o3)sc2c1,-0.4%,11.7%,8.3%,-4.5%,-0.7%
